Only some compounds are listed: those with a hit (about 2.2% of all), similar ones and a draw of the others.
IEC-6 cytotox – counter-screen for KLF5 inhibitors: cytotoxicity in IEC-6 cells; inhibition, % at 5 µM; IEC-6 cytotoxicity, luminescence viability; 290,000 compounds, 0.78% hits; in the data active = inhibition above about 22%;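 also: 0% = plate median of test compound wells and 100% = cytotoxic reference compound wells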
APP transl inh – APP translation inhibition. SH-SY5Y APP 5'UTR-luciferase reporter, luminescence. inhibition, % at 2 µM. 190,000 compounds, 0.82% hits;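 active = inhibition above a set limit, derived from the sample mean plus 3 SD, cut at about 45% in these data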
Ba/F3 V617F tox – lowers viability of Ba/F3 cells expressing EpoR and JAK2V617F | AID 1446 | inhibition, % at 5.6 µM | 220,000 compounds, 1.1% hits | ATP luminescence;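 active = inhibition above the campaign mean plus 3 SD over all tested compounds, cut at about 24% in these data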;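 also: cytokine-independent growth of Ba/F3 cells driven by EpoR plus mutant JAK2; 0% = DMSO-treated cells and 100% = JAK inhibitor I control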
BaF3 tox – reduces parental Ba/F3 cell viability, JAK2V617F counter-screen | CellTiter-Glo ATP luminescence | inhibition, % at 5.6 µM | 220,000 compounds, 1.1% hits | AID 1486;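 active = inhibition above a per-campaign cutoff, the mean inhibition of all tested compounds plus 3 SD, cut at about 27% in these data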;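 also: 0% = DMSO wells and 100% = JAK Inhibitor I control wells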
KLF5 inh – suppresses KLF5 promoter-driven expression | 290,000 compounds, 0.23% hits | inhibition, % at 5 µM | DLD-1 KLF5 promoter-luciferase reporter, luminescence;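 active = inhibition above a per-plate limit of that plate's mean compound inhibition plus 3 SD, cut at about 60% in these data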;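 also: 0% = DMSO wells and 100% = LY294002 at 200 µM; higher means less KLF5 promoter-driven luciferase light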
aSyn 5UTR inh – 5' untranslated region of α-synuclein, MLPCN primary screen; alpha-synuclein 5'UTR reporter, inhibitor activity; inhibition, % (tested at 7.5 µM); 300,000 compounds, 0.82% hits; AID 1813; in the data active = inhibition above about 60%;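 also: H4 neuroglioblastoma cells stably carrying SNCA 5'UTR luciferase fusion; 0% = DMSO wells and 100% = positive control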
* hit, by the source's call; x = no result shown.

SMILES	IEC-6 cytotox	APP transl inh	Ba/F3 V617F tox	BaF3 tox	KLF5 inh	aSyn 5UTR inh
CN(C)c1ccc(-c2noc(-c3ccccc3O)n2)cc1	3	-144	0	1	-8	71*
Cc1nn(CC(=O)Nc2ccc(Cl)cn2)c(C)c1[N+](=O)[O-]	0	1	-1	43*	-2	-3
Cc1cnc(NC(=O)C2COc3ccccc3O2)s1 (configuration not stated)	-1	-144	-7	2	-113	71*
CC(=O)N1CCOc2ccc(S(=O)(=O)N3CC(C)CC(C)C3)cc21 (configuration not stated)	2	x	x	x	-34	0
COc1cnc(-c2ccccn2)nc1NC(C)C	11	40	-1	5	-25	98*
Cn1nc(C(C)(C)C)cc1C(=O)NCc1ccc(N2CCCC2=O)cc1	11	-16	58*	93*	10	-13
O=c1oc2ccc(Cl)cc2nc1/C=C(\O)c1cccs1	0	x	36*	38*	-56	-108
CCOc1ccc(C(=O)Nc2cc(C)ccn2)cc1	12	-186	8	9	44	65*
COc1ccc(CCNC(=O)c2nonc2N)cc1OC	-3	-22	-2	69*	-18	-6
O=C(NC1CC1)c1ccc(-c2nc3ccccc3s2)s1	11	-83	1	3	35	96*
O=C(Nc1cccc(S(=O)(=O)N2CCCCC2)c1)c1ccc([N+](=O)[O-])o1	11	45*	1	-4	5	-268
COc1ccc(OCC(O)CN2CCC(CN3C(=O)c4cccc5cccc(c45)C3=O)CC2)cc1 (configuration not stated)	x	x	x	x	x	3
O=C(NCCCN1CCOCC1)c1ccc2c(c1)N(Cc1cccc(Cl)c1)C(=O)CS2	-3	x	x	x	-30	7
COc1ccc2ccccc2c1C1NC(=O)NC(C)=C1[N+](=O)[O-] (configuration not stated)	-3	x	x	x	-20	18
N=c1ccn(Cc2c(Cl)cccc2Cl)cc1	-8	x	75*	63*	-26	13
O=C(CSC1=NS(=O)(=O)c2ccccc2N1)Nc1nccs1	x	x	x	x	x	-5
Oc1ccc(N=Nc2ccc(Br)cc2)c(O)c1	29*	x	-4	0	-63	-226
COC(=O)c1ccccc1NC(=O)C1CC(=O)N(c2ccc(C)cc2)C1 (configuration not stated)	-5	1	-1	54*	-37	-2
Cc1nnc(NCc2ccccc2)c2ccccc12	0	x	x	x	-19	-4
COC(=O)c1c(NC(=O)Cc2ccccc2)sc2c1CCN(C(C)C)C2	0	x	x	x	-13	4
O=C(CNC(=O)c1sc2ccccc2c1Cl)NCc1cccc(C(F)(F)F)c1	x	x	x	x	x	-5
COC(=O)c1c(-c2c(Cl)cccc2Cl)noc1C(=O)NNC(=O)N(C)C	-3	x	-5	4	-33	10
Cc1ccc(C)c(OCC(O)CN2CCC(CN3C(=O)c4cccc5cccc(c45)C3=O)CC2)c1 (configuration not stated)	-5	69*	-2	6	9	4
COc1ccc(NC(=O)Cc2nnc(SCC(=O)NC3CCCCC3C)n2C)cc1 (configuration not stated)	2	x	x	x	-29	5
CCn1c(SCC(=O)Nc2ccccc2)nnc1-c1cccs1	-6	x	-3	-3	-22	8
SMILES	IEC-6 cytotox	APP transl inh	Ba/F3 V617F tox	BaF3 tox	KLF5 inh	aSyn 5UTR inh
COc1ccc(C2=NNC(=O)CC2)cc1	2	-5	-3	-2	0	7
O=C(NCCCO)C(=O)Nc1cc2c3c(c1)CCC(=O)N3CCC2	1	x	x	x	-7	11
COC(=O)CCC(=O)Nc1sc(C)c(C)c1C(N)=O	-6	9	-4	-5	1	-1
Cc1ccc(NS(=O)(=O)c2ccc3c(c2)n(C)c(=O)n3C)c(C)c1	1	x	x	x	-5	3
Clc1ccc(/C=C/c2nc3ccccc3[nH]2)c(Cl)c1	9	-221	15	17	47	68*
Cc1cc(C(=O)N/N=C\c2cc(C(C)(C)C)ccc2O)n[nH]1	9	x	x	x	21	75*
Cc1ccnc(NC(=O)c2cc3ccccc3o2)c1	x	x	x	x	x	97*
CCC1=[N+](C)c2cccc3cccc(c23)N1C	0	-4	37*	41*	-20	-8
Cc1cc(C(=O)NCc2cc(F)cc3c2OCOC3)nn1C	-2	x	0	-2	0	-7
CC(OC(=O)c1cc(S(=O)(=O)N2CCOCC2)ccc1F)C(=O)NC1CCCCC1C (configuration not stated)	2	x	x	x	-16	10
CC1CC(C)CN(C(=O)COC(=O)Cc2ccc(Br)cc2)C1 (configuration not stated)	-1	x	x	x	-30	8
CC(=O)Nc1nc2ccccc2n1Cc1ccccc1Cl	17	x	0	-7	-42	87*
N#Cc1c(NC(=O)CCCC(=O)O)sc2c1CCCCC2	-5	46*	-4	0	-37	90*
Cn1cc(C(=O)c2ccc(Cl)cc2)cc1-c1nc2ccccc2n1C	2	x	-2	47*	-11	11
O=C(Nc1ccc(N2CCCC2)c(Cl)c1)c1ccc([N+](=O)[O-])cc1	4	-13	-2	2	-15	-53
CN1CCN(c2ncnc3c2[nH]c2ccc(F)cc23)CC1	4	-4	1	8	-20	-7
CCOCc1nnc(NC(=O)c2ccc(OC)cc2)s1	-4	47*	-1	-1	-66	-73
Cc1ccc2[nH]cc(/C=C/c3cc[n+](C)cc3)c2c1	-7	x	x	x	9	65*
O=C(Nc1nc2ccc(F)cc2s1)c1ccc(N2CCCC2=O)cc1	x	x	x	x	x	-155
COc1cc2c(c(OC)c1OC)-c1c(cc(OC)c(OC)c1OC)C[C@](C)(O)[C@@H](C)C2	x	x	x	x	x	-10
O=C1NC(=O)/C(=C\c2ccc(OCc3cccc(C(=O)O)c3)c(Cl)c2)N1	-1	-79	0	5	-32	70*
O=C(N/N=C/c1ccc([N+](=O)[O-])s1)c1ccncc1	-4	14	1	8	-9	-64
COC(=O)c1ccc(CNC(=O)C2CCC(=O)N(CCCc3ccccc3)C2)cc1 (configuration not stated)	-1	x	x	x	-15	30
CN1CCN(C(c2ccc(Cl)cc2)c2cc(Cl)c3cccnc3c2O)CC1 (configuration not stated)	6	x	x	x	51	77*
CCOC(=O)c1oc2ccccc2c1COC(=O)CNC(=O)c1ccc(C)cc1	x	x	x	x	x	4
CCOC(=O)c1c(C)[nH]c(C(=O)COC(=O)c2ccc(O)cc2)c1C	8	x	39*	40*	4	8

Screening data from PubChem BioAssay.
